Only some compounds are listed: those with a hit (about 10% of all), similar ones and a draw of the others.
KB-V1 cytotox: kills drug-selected multidrug resistant KB-V1 cells. hit rate 3.4% among 400,000. KB-V1 MDR cells viability, CellTiter-Glo, 72 h. Potency, µM (highest dose often 46.1 µM), hits mostly cytotoxic; note: % is set by controls: 0 for no effect and ±100 for the full control effect; nearly all actives have a fitted effect of over 60% in size
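Cytotoxicity toward P-gp-expressing KB-V1 cells was determined as loss of CellTiter-Glo luminescence after 72 h at 37 degrees C. Compounds were tested in quantitative HTS format across a concentration range, with curves fitted to normalized data.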
RORg inh: inhibitors of mouse ROR gamma transcriptional activity. P51450. Drosophila S2 Gal4-RORgamma UAS-luciferase reporter, 20 h. Potency, µM (titrated, usually from 53.6 µM), for inactives: at the highest dose activity change, negative = inhibition, actives largely listed as inhibitors. hit rate 5.4% among 310,000. AID 2551; note: % is set by controls: 0 for no effect and ±100 for the full control effect; nearly all actives have a fitted effect of over 60% in size
Target sequence (P51450 whole entry, looked up, the tested form may be a part): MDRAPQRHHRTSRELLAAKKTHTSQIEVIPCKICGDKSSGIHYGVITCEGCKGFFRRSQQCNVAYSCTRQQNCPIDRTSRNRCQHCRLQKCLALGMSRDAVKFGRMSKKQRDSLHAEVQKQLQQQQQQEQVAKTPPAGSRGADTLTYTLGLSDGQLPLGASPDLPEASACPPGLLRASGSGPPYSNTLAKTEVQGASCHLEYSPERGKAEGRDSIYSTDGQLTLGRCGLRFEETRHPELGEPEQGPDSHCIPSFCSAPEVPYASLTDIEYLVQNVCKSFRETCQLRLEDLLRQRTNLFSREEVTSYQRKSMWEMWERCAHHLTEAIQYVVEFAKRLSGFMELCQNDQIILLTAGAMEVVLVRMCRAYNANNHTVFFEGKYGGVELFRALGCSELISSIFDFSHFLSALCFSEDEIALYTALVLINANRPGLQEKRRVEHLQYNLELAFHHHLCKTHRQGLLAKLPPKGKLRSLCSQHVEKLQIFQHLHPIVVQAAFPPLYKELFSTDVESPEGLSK
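Stably transfected Drosophila Schneider cells are the test system, with ROR gamma fused to Gal4 and luciferase under UAS control; luminescence is read after 20 hr of 700 uM copper sulfate induction at ambient temperature.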
VP16 counter: inhibits Gal4-VP16 luciferase reporter, ROR gamma counter-screen. hit rate 3.5% among 310,000. Potency, µM (highest dose often 53.6 µM), for the others: top-dose activity, negative = inhibition, hits mostly inhibitors. Drosophila S2 Gal4-VP16 UAS-luciferase, luminescence, 20 h. AID 2546;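 note: Gal4-VP16 expression switched on by copper sulfate through the metallothionein promoter; % is set by controls: 0 for no effect and ±100 for the full control effect; nearly all actives have a fitted effect of over 50% in size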
MCF10A rerep: inducers of DNA re-replication in MCF 10A breast cells | hit rate 2.9% among 350,000 | AID 624296 | MCF 10A DNA re-replication, Hoechst nuclear intensity, 48 h | Potency, µM (top dose mostly 46.1 µM), for the others: at the top dose activity, positive = re-replication, most hits filed as activators; note: % of control where 0% means no effect; nearly all actives have a fitted effect of over 50% in size
SW480 rereplic: DNA re-replication induction in SW480 cells; SW480 DNA re-replication, Hoechst DNA content imaging, 48 h; Potency, µM (titrated, usually from 46.1 µM), without a hit: at the top dose re-replication activation, actives largely listed as activators; hit rate 1.8% among 340,000; note: % of control where 0% means no effect; nearly all actives have a fitted effect of over 55% in size
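Treated cells incubate 48 hr (37 C, 5% CO2), are stained 40 min with Hoechst, and nuclear fluorescence is enumerated; a rise in nuclei with high DNA signal marks re-replication.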
KB-3-1 tox: KB-3-1 parental cell cytotoxicity; hit rate 1.4% among 400,000; Potency, µM (top dose mostly 46.1 µM), hits mostly cytotoxic; KB-3-1 viability, CellTiter-Glo ATP luminescence, 72 h; note: % is set by controls: 0 for no effect and ±100 for the full control effect; nearly all actives have a fitted effect of over 60% in size
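Luminescent ATP read-out (CellTiter-Glo) measures survival of drug-naive KB-3-1 cells after 72 h compound exposure at 37 °C. Titration series was screened from lowest to highest concentration, with DMSO vehicle plates as background controls.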
Active calls of the source: *; [ ] = another dose, or the depositor's remark. Calls come from the whole dose curve; as a rule, active = well fitted curve in the direction sought with a large enough effect; inconclusive = small, poorly fitted or top-dose-only effect, or another doubt; inactive = no such curve, though single readings can be large; an effect the other way counts as inactive or inconclusive. Potency is the fitted concentration of half-maximal effect.

Results for Cc1ccc(OCC(=O)Nc2ccc3c(c2)nc2n3CCOC2)cc1 ?
KB-V1 cytotox: inactive; RORg inh: -14%; VP16 counter: 2%; MCF10A rerep: 6%; SW480 rereplic: -11%; KB-3-1 tox: inactive

What do the screens show for `CCC1=NN2C(=N)/C(=C\c3cccn3-c3cccc(Cl)c3)C(=O)N=C2S1`?
KB-V1 cytotox: inactive; RORg inh: 11µM*; VP16 counter: 7%; MCF10A rerep: -5%; SW480 rereplic: 27%; KB-3-1 tox: inactive

What do the screens show for `CCN(C(=O)c1cc2c(=O)[nH]c3ccc(C)cc3c2s1)c1ccc(F)cc1`?
KB-V1 cytotox: inactive; RORg inh: -41%; VP16 counter: inconclusive; MCF10A rerep: 16µM*; SW480 rereplic: inconclusive; KB-3-1 tox: inactive

How did Cc1ccc(-n2ncc3c(SCc4ccccn4)ncnc32)c(C)c1 do in these assays?
KB-V1 cytotox: 8.2µM*; RORg inh: inconclusive; VP16 counter: -5%; MCF10A rerep: inconclusive; SW480 rereplic: 13%; KB-3-1 tox: inconclusive

Results for Cc1ccc(-n2ncc3c(NCCC4=CCCCC4)ncnc32)cc1 ?
KB-V1 cytotox: inactive; KB-3-1 tox: inactive

How did S=c1[nH]nc(-c2ccc3ccccc3n2)n1Cc1ccccc1 do in these assays?
KB-V1 cytotox: inactive; RORg inh: 2.2µM*; VP16 counter: 5.6µM*; MCF10A rerep: 4%; SW480 rereplic: -8%; KB-3-1 tox: inactive

Results for Oc1ccc(C=Nc2ccc(N3CCOCC3)cc2)c(O)c1 ?
KB-V1 cytotox: inconclusive; RORg inh: -21%; VP16 counter: -2%; MCF10A rerep: inconclusive; SW480 rereplic: inconclusive; KB-3-1 tox: inactive

How did O=C(NC(=S)N1CCN(c2ccc([N+](=O)[O-])cc2)CC1)c1ccc(F)cc1 do in these assays?
KB-V1 cytotox: inconclusive; RORg inh: 1.1µM*; VP16 counter: 1µM*; MCF10A rerep: inconclusive; SW480 rereplic: -13%; KB-3-1 tox: inactive

How did N#Cc1cnn(-c2nc3sc4c(c3c(=O)[nH]2)CCCC4)c1N do in these assays?
KB-V1 cytotox: inactive; RORg inh: 2.8µM*; VP16 counter: -14%[0.365 µM]; MCF10A rerep: inconclusive; SW480 rereplic: -6%; KB-3-1 tox: inconclusive

What do the screens show for `COc1cc(OC)c2c(OC)c(-c3ccc4c(c3)OCO4)c(=O)oc2c1`?
RORg inh: 24%; VP16 counter: inconclusive

What do the screens show for `CC(=O)Nc1ccc(S(=O)(=O)NC2=NCN(C(C)C)CN2)cc1`?
KB-V1 cytotox: inactive; KB-3-1 tox: inactive

Results for CCCCC(=O)N(C)c1c(C)nc2ccc(C(=O)Nc3cccc(NS(C)(=O)=O)c3)cn12 ?
KB-V1 cytotox: inactive; KB-3-1 tox: inactive

What do the screens show for `CCOC(=O)C1CCN(C(=O)c2c(C)oc3c2C(=O)c2ccccc2C3=O)CC1`?
KB-V1 cytotox: 18µM*; RORg inh: 11µM*; VP16 counter: inconclusive; MCF10A rerep: inconclusive; SW480 rereplic: 12µM*; KB-3-1 tox: inconclusive

What do the screens show for `O=C1C(c2ccc(F)cc2)N(CCc2ccccc2)C(=O)CN1C1CCCCC1` (stereo not drawn)?
KB-V1 cytotox: inactive; KB-3-1 tox: inactive

What do the screens show for `COc1ccc(N(CC(=O)Nc2ccccc2C(=O)NCC(C)C)S(C)(=O)=O)cc1`?
KB-V1 cytotox: inactive; RORg inh: 6%; VP16 counter: -3%; MCF10A rerep: -5%; SW480 rereplic: 18µM*; KB-3-1 tox: inactive

Results for O=C1CS/C(=N/N=C/c2ccc(OS(=O)(=O)c3ccccc3)cc2)N1 ?
KB-V1 cytotox: inactive; RORg inh: -16%; VP16 counter: inconclusive; MCF10A rerep: 0%; SW480 rereplic: -3%; KB-3-1 tox: inactive

What do the screens show for `COc1ccc(C(=O)NCCN2C(=O)S/C(=C\c3cccnc3)C2=O)c(OC)c1OC`?
KB-V1 cytotox: 15µM*; RORg inh: -21%; VP16 counter: inconclusive; MCF10A rerep: 23%; SW480 rereplic: 1%; KB-3-1 tox: inactive

What do the screens show for `CC(=O)N1N=C(c2ccc(Br)cc2)CC1c1ccc(Br)cc1` (stereo not drawn)?
KB-V1 cytotox: inactive; KB-3-1 tox: inactive

Results for Cc1cccc(C(=O)Nc2ccc(N3CC=C(c4ccccc4C)CC3)c(C(=O)O)c2)c1 ?
KB-V1 cytotox: inactive; KB-3-1 tox: inactive

Results for Cc1cccc(NC(=O)c2sc(Cl)nc2-c2ccccc2)c1 ?
KB-V1 cytotox: inactive; RORg inh: 6%; VP16 counter: -2%; MCF10A rerep: 26%; SW480 rereplic: -3%; KB-3-1 tox: inconclusive

How did S=C(NCc1ccco1)N/N=C/c1ccccc1Cl do in these assays?
KB-V1 cytotox: inconclusive; RORg inh: 11µM*; VP16 counter: inconclusive; MCF10A rerep: 3%; SW480 rereplic: -5%; KB-3-1 tox: inactive

What do the screens show for `Cc1cc(NC(=O)C2CCCC2)n(-c2nc3ccccc3[nH]2)n1`?
KB-V1 cytotox: inactive; RORg inh: 0.63µM*; VP16 counter: 1.4µM*; MCF10A rerep: 20%; SW480 rereplic: inconclusive; KB-3-1 tox: inactive

Results for CCn1c(SCC(=O)N/N=C/C=C/c2ccco2)nc2ccccc21 ?
KB-V1 cytotox: inactive; RORg inh: inconclusive; VP16 counter: 16µM*; MCF10A rerep: 21µM*; SW480 rereplic: 16µM*; KB-3-1 tox: inactive

Results for CC(C)(C)c1ccc(C(=O)NCCC(=O)Nc2cc(Cl)ccc2N2CCOCC2)cc1 ?
KB-V1 cytotox: inactive; MCF10A rerep: 1%; SW480 rereplic: -3%; KB-3-1 tox: inactive

What do the screens show for `CC1(C(=O)NC(=S)N(CCC#N)c2ccccc2)CC1(Cl)Cl` (stereo not drawn)?
KB-V1 cytotox: inactive; RORg inh: 13µM*; VP16 counter: inconclusive; MCF10A rerep: 2%; SW480 rereplic: -7%; KB-3-1 tox: inactive

What do the screens show for `CCCN(CC(=O)Nc1ccccc1C)C(=O)c1ccc(N2CCCC2=O)cc1`?
KB-V1 cytotox: inactive; MCF10A rerep: 8%; SW480 rereplic: 0%; KB-3-1 tox: inactive

What do the screens show for `O=C1NC(=S)N(c2cccc(Cl)c2)C12CCCCC2`?
KB-V1 cytotox: inactive; RORg inh: 13µM*; VP16 counter: inconclusive; MCF10A rerep: 23%; SW480 rereplic: -3%; KB-3-1 tox: inactive

How did COc1ccc(C(=O)/C=C/c2ccc(OC)c(CN3CCOCC3)c2)cc1 do in these assays?
KB-V1 cytotox: 15µM*; RORg inh: inconclusive; VP16 counter: inconclusive; MCF10A rerep: inconclusive; SW480 rereplic: inconclusive; KB-3-1 tox: inconclusive

How did O=C1NC[C@@H](CCCCN2CCN(CCC3CCCCC3)C(=O)C2=O)N(CCC2CCCCC2)C1=O do in these assays?
KB-V1 cytotox: inactive; KB-3-1 tox: inactive

Screens deposited in PubChem BioAssay by National Center for Advancing Translational Sciences (NCATS).
